# Measured values as given in paper PMC4053984, “DNA binding specificities of the long zinc-finger recombination protein PRDM9”.
# Target: PRDM9Cst (Mus musculus (CAST/EiJ))
# Assay: competition EMSA; competition against biotin-labeled 75-bp Hlx1 B6 oligo; 10 mM Tris pH 7.5, 50 mM KCl, 1 mM DTT, 50 ng/ul poly(dI/dC), 0.05% NP-40, crude E. coli extract 3 ul in 20 ul; 1 h with unlabeled competitor, then 4 h with biotin-labeled 75-bp Hlx1; temperature not stated; high values mean tight binding
# Conditions: tags: N-terminal His tag (pBAD/HisB); dsDNA, one strand shown
# Sequence of PRDM9Cst (Mus musculus (CAST/EiJ)) (chain, as listed by the source): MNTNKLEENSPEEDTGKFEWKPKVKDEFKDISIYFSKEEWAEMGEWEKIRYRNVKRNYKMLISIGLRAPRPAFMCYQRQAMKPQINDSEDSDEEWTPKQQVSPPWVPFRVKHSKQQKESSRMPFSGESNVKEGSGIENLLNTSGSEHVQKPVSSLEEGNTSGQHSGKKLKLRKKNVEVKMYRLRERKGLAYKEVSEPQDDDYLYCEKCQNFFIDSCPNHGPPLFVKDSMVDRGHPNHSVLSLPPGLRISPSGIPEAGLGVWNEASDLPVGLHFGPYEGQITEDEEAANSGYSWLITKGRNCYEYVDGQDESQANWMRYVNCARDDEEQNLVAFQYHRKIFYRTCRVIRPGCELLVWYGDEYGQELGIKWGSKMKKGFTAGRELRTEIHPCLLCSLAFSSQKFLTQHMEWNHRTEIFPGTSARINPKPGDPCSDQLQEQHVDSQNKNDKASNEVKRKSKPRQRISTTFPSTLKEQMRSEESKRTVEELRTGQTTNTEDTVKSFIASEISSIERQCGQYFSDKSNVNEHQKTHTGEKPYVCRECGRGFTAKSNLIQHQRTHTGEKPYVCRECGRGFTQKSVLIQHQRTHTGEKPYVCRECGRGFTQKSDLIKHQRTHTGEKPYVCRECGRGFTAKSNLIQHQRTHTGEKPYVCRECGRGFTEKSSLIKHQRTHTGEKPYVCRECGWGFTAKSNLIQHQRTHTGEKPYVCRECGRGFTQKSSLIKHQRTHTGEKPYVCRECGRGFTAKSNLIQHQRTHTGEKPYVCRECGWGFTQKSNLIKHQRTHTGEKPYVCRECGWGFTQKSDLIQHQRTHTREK
row,Sequence,binding signal
1,ATAGTGTGCAGACTTGGACCCTGCCCTTTCTCT,"0.13 Bmut (0 = wild type, -1 = scrambled)"
2,ATAGTGTGCAGACTTGGACCGTGCCCTTTCTTT,"0.06 Bmut (0 = wild type, -1 = scrambled)"
3,ATAGTGTGCAGACTTGGTCCCTGCCCTTTCTTT,"0.1 Bmut (0 = wild type, -1 = scrambled)"
4,ATAGTGTGCAGGCTTGGACCCTGCCCTTTCTTT,"-0.1 Bmut (0 = wild type, -1 = scrambled)"
5,ATAGTGTGCAGACTTTGACCCTGCCCTTTCTTT,"0 Bmut (0 = wild type, -1 = scrambled)"
6,ATAGTGTGCAGACTTGGACCCTGGCCTTTCTTT,"0.03 Bmut (0 = wild type, -1 = scrambled)"
7,ATAGTGTGCAGACTTGGACCCTGCCCTCTCTTT,"-0.1 Bmut (0 = wild type, -1 = scrambled)"
8,ATAGTGTCCAGACTTGGACCCTGCCCTTTCTTT,"-0.1 Bmut (0 = wild type, -1 = scrambled)"
9,TTAGTGTGCAGACTTGGACCCTGCCCTTTCTTT,"0 Bmut (0 = wild type, -1 = scrambled)"
